Experimental data from PubChem BioAssay (EPA / NIEHS).
Active and inactive are the calls of the source. How the source made its calls: active means hit-call score of the fitted dose curve at least 0.9, where 1 is the maximum; inactive means score below 0.9.

What follows are compounds tested against Bile acid receptor (Homo sapiens) (UniProt Q96RI1) (assay: ATG_IR1_CIS: Attagene CIS-FACTORIAL HepG2 Assay for human Nuclear Receptor Subfamily 1 Group H Member 4 (NR1H4), IR1 submotif (AID 2282946)). Details: IR1 reporter transcription, actives raise or lower the signal.
Sequence of Bile acid receptor (Homo sapiens) (Q96RI1 whole entry, looked up): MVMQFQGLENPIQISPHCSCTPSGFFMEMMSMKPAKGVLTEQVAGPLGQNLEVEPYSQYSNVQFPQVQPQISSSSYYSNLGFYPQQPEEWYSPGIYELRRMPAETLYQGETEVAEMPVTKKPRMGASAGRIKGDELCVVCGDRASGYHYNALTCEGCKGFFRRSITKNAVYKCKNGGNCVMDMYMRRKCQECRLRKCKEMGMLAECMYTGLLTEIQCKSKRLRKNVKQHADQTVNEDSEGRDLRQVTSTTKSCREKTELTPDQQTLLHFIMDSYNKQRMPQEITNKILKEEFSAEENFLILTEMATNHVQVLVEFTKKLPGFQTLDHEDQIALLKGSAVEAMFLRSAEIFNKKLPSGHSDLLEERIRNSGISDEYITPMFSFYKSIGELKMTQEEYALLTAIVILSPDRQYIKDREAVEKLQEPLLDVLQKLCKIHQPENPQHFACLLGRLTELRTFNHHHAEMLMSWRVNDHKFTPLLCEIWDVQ
Procedure: ATG_CIS is a cell-based, multiplexed-readout assay that uses HepG2, a human liver cell line, with measurements taken at 24 hours after chemical dosing in a 24-well plate.ATG_IR1_CIS is one of 52 assay component(s) measured or calculated from the ATG_CIS assay. It is designed to make measurements of mRNA induction, a form of inducible reporter, as detected with fluorescence intensity signals by Reverse transcription polymerase chain reaction (RT-PCR) and Capillary electrophoresis technology.Data from the assay component ATG_IR1_CIS was analyzed into 1 assay endpoint. This assay endpoint, ATG_IR1_CIS, was analyzed with bidirectional fitting relative to DMSO as the negative control and baseline of activity. Using a type of inducible reporter, measures of mRNA for gain or loss-of-signal activity can be used to understand the reporter gene at the transcription factor-level as they relate to the gene NR1H4. Furthermore, this assay endpoint can be referred to as a primary readout, because this assay has produced multiple assay endpoints where this one serves a reporter gene function. To generalize the intended target to other relatable targets, this assay endpoint is annotated to the nuclear receptor intended target family, where the subfamily is non-steroidal.
Human liver HepG2 cells are transiently transfected with multiple reporter transcription units (MRTUs) in 6-well plates using FuGene 6 reagent (Roche; 3 ml FuGene/1 mg DNA). The MRTU constructs are regulated by a cis-regulating element (promoter). […] A major difference between the CIS and TRANS system is that in CIS activities of endogenous TFs are measured, whereas the TRANS assay evaluates changes in activities of exogenous, chimeric NR-Gal4 proteins. […] At the end of 24 hour incubation, total RNA was isolated using TriZol reagent (Invitrogen). The isolated RNA is then reverse-transcribed using oligo(dT) primer and Mo-MLV reverse transcriptase (Invitrogen) with DNAse I (Ambion) treatment for 30 min. The one-tenth of the produced cDNA was amplified by PCR using Taq DNA polymerase (Invitrogen) and two reporter sequence-specific primers. The PCR products were fluorescently labeled by primer extension with 6-arboxyfluorescein (6-FAM) 5'-labeled reporter sequence-specific primer (2 min at 95 C, 20 s at 68 C and 10 min at 72 C) and these products were digested with 5U of HpaI (New England Biolabs) for 2h at 37 C. The fragments were purified using Qiaquick PCR columns (Qiagen), analyzed on an ABI 3130xL genetic analyzer (Applied Biosystems) with peak positions identified by using a set of X-rhodamine (ROX)-labeled MapMarker1000 molecular weight standards (BioVentures). The raw capillary electrophoresis data was processed using Attagraph software (Attagene).
In the case of `CCOP(=S)(OCC)SCS(=O)(=O)C(C)(C)C`, the AC50 is reported as 34.8 µM (active).
In the case of `O=S1OC[C@@H]2[C@H](CO1)[C@]1(Cl)C(Cl)=C(Cl)[C@@]2(Cl)C1(Cl)Cl` (stereo not given in full), the outcome is reported as “inactive”.
For `N#Cc1ccccc1Cl`, the outcome was “inactive”.
In the case of `CCOC(=O)C(SP(=S)(OC)OC)c1ccccc1` (stereo not given), the outcome is reported as “inactive”.
In the case of `Cc1cc(C(F)(C(F)(F)F)C(F)(F)F)ccc1NC(=O)c1cccc(I)c1C(=O)NC(C)(C)CS(C)(=O)=O`, the outcome is reported as “inactive”.
`Nc1ccc(N)cc1` was tested, and the outcome was “inactive”.
With `CCCCC(CC)C(=O)Cl` (stereo not given) the outcome was “inactive”.
With `CCCCOP(=O)(CCCC)OCCCC` the outcome was “inactive”.
With `CCCSP(=S)(OCC)Oc1ccc(SC)cc1` (stereo not given) the outcome was “inactive”.
In the case of `COc1nn(C(=O)NS(=O)(=O)c2ccccc2OC(F)(F)F)c(=O)n1C`, the outcome is reported as “inactive”.
With `CC(C)[C@@H](Nc1ccc(C(F)(F)F)cc1Cl)C(=O)OC(C#N)c1cccc(Oc2ccccc2)c1` (stereo not given in full) the outcome was “inactive”.
With `C#C[C@]1(O)CC[C@H]2[C@@H]3CCC4=CC(=O)CC[C@]4(C)[C@H]3CC[C@@]21C` the outcome was “inactive”.
In the case of `CCOC(=O)OC1=C(c2cc(C)ccc2C)C(=O)NC12CCC(OC)CC2` (stereo not given), the outcome is reported as “inactive”.
For `O=[N+]([O-])c1ccc(Cl)c([N+](=O)[O-])c1`, the outcome was “inactive”.
In the case of `Oc1cccc(-c2ccccc2)c1`, the outcome is reported as “inactive”.
With `CCCCOC(C)=O` the outcome was “inactive”.
For `NNCCO`, the outcome was “inactive”.
`CCCCCCCCBr` was tested, and the outcome was “inactive”.
In the case of `NC(=O)CCl`, the outcome is reported as “inactive”.
In the case of `Cc1ccc(CCl)cc1`, the outcome is reported as “inactive”.
With `C[C@@H]1O[C@@H](O[C@H]2C[C@@H](O)[C@]3(CO)[C@H]4[C@H](O)C[C@]5(C)[C@@H](C6=CC(=O)OC6)CC[C@]5(O)[C@@H]4CC[C@]3(O)C2)[C@H](O)[C@H](O)[C@H]1O` the outcome was “inactive”.
In the case of `O=NN1CCCCCC1`, the outcome is reported as “inactive”.
`N#Cc1cccnc1` was tested, and the outcome was “inactive”.
For `CC(C)C(C)(N)C#N` (stereo not given), the outcome was “inactive”.
For `O=C(CCl)Nc1ccccc1`, the AC50 was 54.4 µM (active).
`BrCc1ccc(Br)cc1` was tested, and the outcome was “inactive”.
`CC1(C)COP(Oc2ccccc2)OC1` was tested, and the outcome was “inactive”.
`O=C(O)COc1cc(Cl)c(Cl)cc1Cl` was tested, and the outcome was “inactive”.
`CC(C)(C)c1ccc(CCOc2ncnc3ccccc23)cc1` was tested, and the outcome was “inactive”.
For `O=C1C=CC(=O)c2ccccc21`, the outcome was “inactive”.
With `O=S(=O)(C(Cl)(Cl)Cl)C(Cl)(Cl)Cl` the outcome was “inactive”.
With `C=CCN=C=S` the outcome was “inactive”.
For `O=C(NC(=O)c1c(F)cccc1F)Nc1ccc(Cl)cc1`, the outcome was “inactive”.
In the case of `FC(F)OCC(F)(F)C(F)(F)F`, the outcome is reported as “inactive”.
For `c1ccc(-c2cccc(-c3ccccc3)c2)cc1`, the outcome was “inactive”.
For `Cl[C@H]1OCCO[C@@H]1Cl`, the outcome was “inactive”.
With `BrCC(Br)c1ccccc1` (stereo not given) the outcome was “inactive”.
With `O=C(NC(=O)c1c(F)cccc1F)Nc1cc(Cl)c(OC(F)(F)C(F)C(F)(F)F)cc1Cl` (stereo not given) the outcome was “inactive”.
In the case of `ClCCN1CCOCC1`, the outcome is reported as “inactive”.
In the case of `CN(CCCC(O)c1cccnc1)N=O` (stereo not given), the outcome is reported as “inactive”.
